Hit rate of the full screen: of about 360,000 compounds, about 6,200 (1.7%) were called active.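 How the source made its calls: active means inhibition of at least 50% at 20 µM; inactive means the rest.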 The full list was thinned out, with actives kept by preference.
Test: Peg3 promoter-driven luciferase inhibitors, primary screen, cell-based, HeLa, luciferase luminescence (AID 588405)
Details: HeLa PEG-Prom luciferase reporter, overnight, at 20 µM, active compounds read high

inhibition, inactive:
COc1ccc(C2=NO[C@@H]3C(=O)N(Cc4ccccc4)C(=O)[C@H]23)cc1OC 21.8%
Cc1cccc(N2CC(C(=O)Nc3ccccc3N3CCCC3)CC2=O)c1C (stereo not given) 20.1%
CCCc1nc2c3ccccc3ccn2c1Cc1ccccc1C(F)(F)F -16%
Cc1noc(C)c1C(=O)NCC1COc2ccccc2O1 (stereo not given) 15.8%
Cc1nn(-c2ccccc2)c(Cl)c1/C=N/NC(=O)c1nn(C)cc1[N+](=O)[O-] -116%
OC[C@H]1O[C@@H](c2nc(-c3nc(-c4ccc(F)cc4)no3)cs2)[C@H](O)[C@@H](O)[C@H]1O -42.8%
OC(c1cc(Cl)cc(Cl)c1)c1ncc(-c2ccccc2C(F)(F)F)[nH]1 (stereo not given) 35.8%
Cc1cc(C)nc(SC(C)C(=O)N/N=C/c2cccs2)n1 (stereo not given) 2.36%
CC[C@]12c3[nH]c4ccc(Cl)cc4c3CCN1C(=O)[C@@H](CC(=O)NCCN1CCOCC1)C[C@@H]2C(=O)N1CCN(C(=O)C2CC2)CC1 -0.39%
COc1ccc(NC(=O)c2sc3nc(C)nc(N4CCN(c5ccccn5)CC4)c3c2C)c(OC)c1 30.7%
C=CC[C@@H](CC(=O)N[C@@H](CO)Cc1ccccc1)C(=O)NCCOC(=O)[C@@H](CC=C)CC(=O)OC(C)(C)C 4.88%
CCOC(=O)C1=CCC(c2ccc(F)cc2)N(S(=O)(=O)c2ccc(C)cc2)C1 (stereo not given) 18.4%
CCC(=O)c1ccc(OC(=O)/C=C/c2cc(OC)c(OC)c(OC)c2)cc1 3.36%
CCc1ccc(C2N3CC4([N+](=O)[O-])CN2CC([N+](=O)[O-])(C3)C4(C)C)cc1 (stereo not given) 27.3%
COc1ccc(OCC(O)CNCCNc2nccc(C(F)(F)F)n2)cc1 (stereo not given) 1.34%
CC1CC(C)(C)n2c(O)c(N=NC(N)=S)c3cccc1c32 (stereo not given) 29.2%
COc1ccc(NC(=O)Cn2c(-c3ccc(OC)cc3)cn(-c3ccc(C)cc3)c2=O)cc1 -103%
Cc1nccn1-c1ccc(NC(=O)[C@H]2O[C@@H](n3cnc4c(N)ncnc43)[C@H](O)[C@@H]2O)cc1 7.92%
O=C(Nc1ncccc1O)c1ccc(C(=O)c2ccccc2)cc1 -204%
CC(=O)c1ccc(-c2cnc3c(NC=O)cc(-c4cccc(NS(C)(=O)=O)c4)cn23)cc1 48.1%
COc1ccccc1-n1nnnc1SCC(=O)NC(=O)Cc1ccccc1 3.09%
COc1ccc(C(=O)N2CCCCC2c2cc(C(=O)Nc3ccccc3)no2)cc1 (stereo not given) 1.75%
CC(C)(C)S(=O)N1Cc2cc(C(=O)NCCCN3CCOCC3)nc(-c3cccc(-c4cc5ccccc5o4)c3)c2[C@H]1CCO (stereo not given in full) -6.92%
CS(=O)(=O)N1CCC(C(=O)N2CCN(c3ccccc3)CC2)CC1 8.23%
O=C(Nc1cccc(O)c1)c1ccc(C(=O)c2ccccc2)o1 -268%
COc1ccccc1OCC(=O)OCn1c(SC)nnc(C)c1=O 14.2%
CNc1cncc(-c2ccc(NS(C)(=O)=O)cc2)n1 21.2%
Cc1cnc(C(=O)OCC(=O)Nc2ccc(Cl)cc2Cl)cn1 -12%
Cc1ccc(C(O)c2ncc(-c3ccccc3F)[nH]2)cc1F (stereo not given) -67.5%
N#Cc1cccc(NC(=O)c2cc(C3CCCCN3C(=O)CCc3ccccc3)on2)c1 (stereo not given) 23.6%
CCc1cccc(C)c1NC(=S)N(CCCN1CCN(C)CC1)Cc1cccs1 12%
COc1ccc(Cl)cc1-c1cc(C(=O)Nc2cc(OC)c(OC)c(OC)c2)[nH]n1 33.8%
Cc1ccc2nc(-c3ccccc3)c(CC3CCCCC3)n2c1 -146%
CN1CCC[C@@H]1CCO[C@](C)(c1ccccc1)c1ccc(Cl)cc1 14.3%
O=C1NCC(c2ccccc2)(c2ccccc2)C(=O)N1 -0.6%
CC(=O)Nc1cccc(-c2cc3nc(NCc4cccnc4)n(C)c(=O)c3s2)c1 -27.3%
Brc1ccc2nc(-c3ccccc3)c(Cc3ccccc3)n2c1 -51%
Cc1c(NC(=O)CSc2cccc3cccnc23)c(=O)n(-c2ccccc2)n1C 23.3%
O=C(NCc1ccccc1Cl)c1csc([C@@H]2O[C@H](CO)[C@@H](O)[C@H]2O)n1 9.43%
O=C1N=C(N2CCc3ccccc3C2)S/C1=C\c1ccc(O)cc1 -5.21%
CCOc1c(Nc2cccc(Cl)c2)c(=O)c1=O 19%
CSc1n[nH]c(=S)n1N 12.2%
O=C(Nc1ccc(F)cc1)C1CCCN(S(=O)(=O)c2ccc(-n3cnnn3)cc2)C1 (stereo not given) 24.8%
O=C(Nc1cccc(Cc2ccccc2)c1)Nc1ccc2nc([C@@H]3O[C@H](CO)[C@@H](O)[C@H](O)[C@H]3O)[nH]c2c1 -16.1%
CCOc1cc2[nH]c(=S)n(Cc3ccc(C(=O)NCCOC)cc3)c(=O)c2cc1OCC 9.27%
COC(=O)c1ccc2nc(C3CCCCC3)c(Cc3cccc(F)c3)n2c1 -20.6%
Cc1ccc(N(Cc2cc3ccccc3[nH]c2=O)C(=O)c2cccs2)cc1 11.2%
CCOC(=O)c1cn(CC)c2cc(F)c(F)cc2c1=O -7.48%
CCOc1ccc2[nH]c(=O)c(CN(CCCO)S(=O)(=O)c3ccc(F)cc3)cc2c1 12.7%
C=CCn1c(COc2cccc3cccnc23)nnc1SCC(=O)OC 16.7%
Cc1nn(Cc2ccccc2Cl)c(C)c1NC(=O)Cn1nc([N+](=O)[O-])c(Cl)c1C -1.84%
O=C(C=CC(=O)Nc1ccc(F)cc1F)Nc1ccc(F)cc1F 14.9%
CC1(C(=O)NS(=O)(=O)c2ccccc2Cl)CCN1C(=O)c1cccc(F)c1 (stereo not given) -6.7%
CCN(CC)CCCNC(=S)N(CCO)Cc1cc2cc3c(cc2[nH]c1=O)OCO3 5.64%
COc1ccc(C(CCNCc2ccccc2F)c2ccc(F)cc2)cc1 (stereo not given) 17.7%
Cc1ccc(C)c(S(=O)(=O)N2CCN(C(=O)Nc3ccccc3)CC2)c1 5.32%
CS(=O)(=O)/C(C#N)=C/c1cccn1S(=O)(=O)c1ccc([N+](=O)[O-])cc1 -17.4%
Cc1nc2scc(-c3cccs3)c2c(=O)n1N 3.36%
CCC(C)N(C(=O)CSc1nnnn1-c1ccccc1OC)C1CCS(=O)(=O)C1 (stereo not given) 6.27%
O=C(CCn1c(=S)[nH]c2cc3c(cc2c1=O)OCO3)NCc1ccc(Cl)cc1 9.93%
OC[C@@H]1CN(Cc2ccc3c(c2)OCO3)C[C@H](n2cnc3c(NCc4ccco4)ncnc32)O1 -2.19%
CCCC/C=C/c1cccc2nncn12 2.91%
COc1ccc(OC)c(NC(=O)c2cc(-c3cc(F)ccc3OCC3CCCO3)n[nH]2)c1 (stereo not given) 25.5%
CCC(C)(C)NC(=O)C(c1cccn1C)N(Cc1ccc(C)cc1)C(=O)Cn1nnc2ccccc21 (stereo not given) 5.59%
COc1ccc(-c2[nH]ncc2CN(C)Cc2cccnc2)c(F)c1 9.62%
Cc1ccc2nc(-c3ccncc3)cc(C(=O)Nc3ccc(OC(F)F)cc3)c2c1 27.7%
COc1ccc(OC)c(C(O)c2nc3ccccc3n2C)c1 (stereo not given) 0.26%
COC(=O)c1ccc2nc(-c3cccc(Br)c3)c(Cc3ccc(OC)cc3C)n2c1 -33%
Cc1cc2oc(=O)cc(CN(C)Cc3ccccc3)c2cc1Cl -133%
CN(C)C(=O)c1cccc(-c2cnc3c(NC=O)cc(-c4ccc(F)cc4)cn23)c1 35.5%
Cc1cc(N/C=C\C(=O)c2ccc(Cl)c(Cl)c2)no1 -233%
CC(C)(C)OC(=O)N1CCN(C(=O)c2[nH]c(C(F)(F)F)nc2-c2ccccc2)CC1 5.18%
CCOC(=O)C1(C)CCCN(C(=O)c2ccc(F)c(Cl)c2)C1 (stereo not given) 8.51%

inhibition, active:
COc1ccc(Cl)cc1C=CC=NNC(=O)c1ccncc1 97%
O=C(NC1=CC(=O)c2ccccc2C1=O)c1ccccc1 106%
O=C(/C=C/c1ccc([N+](=O)[O-])o1)NNC(=O)c1ccc(F)cc1 99.4%
CC(C)C[C@H]1CNC(=S)N1C[C@H]1CCCN1C[C@H](Cc1ccc(O)cc1)N1C[C@H](Cc2ccc(O)cc2)N(CC2CCCCC2)C1=S 99.5%
Cc1cc(-c2n[nH]c(=S)n2/N=C/C(Br)=C/c2ccccc2)n[nH]1 101%
CCn1cc(CN2CCC(C(=O)Nc3cccc(-c4cccc(Cl)c4)c3)CC2)c(C)n1 105%
O=C1C(Cl)=C(Oc2ccccc2)C(=O)c2ccccc21 104%
NC(c1ccccc1)c1csc(NC(=O)Nc2cccc(C(F)(F)F)c2)n1 (stereo not given) 113%
COc1ccc(C2CC(c3ccccc3)=NN2C(=O)c2ccc(Cl)c([N+](=O)[O-])c2)cc1 (stereo not given) 72.4%
CCN(CC)CCCNC(=O)c1ccc2c(=O)n(Cc3ccc4c(c3)OCO4)c(=S)[nH]c2c1 56.1%
Cc1ccc(C)c(S(=O)(=O)N2CCN(c3ncnc4sccc34)CC2)c1 58.5%
COc1cccc(CNc2nc(NCc3cccs3)nc3ccsc23)c1 57.2%
COc1ccc(Nc2nc(-c3cccnc3)nc3ccccc23)cn1 53.5%
CCOC(=O)c1c(NC(=O)c2ccc(S(=O)(=O)N(C)CC3CCCO3)cc2)sc2c1CC(C)(C)NC2(C)C (stereo not given) 85.8%
COc1ccc(C(=O)/C=C/Nc2ccccn2)cc1 63%
O=c1oc2ccccc2cc1-c1cn(-c2ccccc2)c(=S)[nH]1 98.7%
N#Cc1cccc(NC(=O)COC(=O)c2ccccc2C(=O)c2ccc(Cl)c([N+](=O)[O-])c2)c1 108%

Source: PubChem BioAssay AID588405 (Sanford-Burnham Center for Chemical Genomics, 2011)
